Compound activity from PubChem.
ELG1 genotoxic: inducers of genotoxicity in HEK293T ELG1-luciferase cells. Potency, µM (doses to about 46 µM), inactives show at the top dose activity change, positive = activation, actives largely listed as activators. HEK293T ELG1-luciferase reporter, luminescence, 16 h. 330,000 compounds, 1.3% hits; also: % of control where 0% means no effect; nearly all actives have a fitted effect of over 60% in size
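Genotoxicity was scored as increased ELG1-luciferase reporter signal, measured by ONE-Glo luminescence (30 min, room temperature). Compound or vehicle exposure of the HEK293T reporter cells lasted 16 hr at 37°C.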
SMN2 splice up: SMN2 splice variant enhancement; HEK293 SMN2-luciferase splicing reporter, luminescence, 30-36 h; Potency, µM (doses to about 46.1 µM), without a hit: at the highest dose activity change, positive = activation, actives largely listed as activators; 210,000 compounds, 2.8% hits; AID 1458; also: % of control where 0% means no effect; nearly all actives have a fitted effect of over 55% in size
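qHTS luciferase splicing reporter: luminescence rises when SMN2 exon 7 is included in transfected HEK293 cells. Compound exposure lasted 30-36 h at 37C, with 4.5 mM final sodium butyrate as control, followed by a ONE-Glo read.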
Rab9 promoter act: activates the Rab9 promoter | Huh7 Rab9 promoter-luciferase reporter, luminescence, 24 h | Potency, µM (titrated, usually from 9.22 µM), inactives show top-dose activation, negative = inhibition, hits mostly activators | AID 485297 | 320,000 compounds, 2.8% hits; also: % of control where 0% means no effect; nearly all actives have a fitted effect of over 60% in size
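Stable Rab9-luc Huh7, 1500 cells/well, 2 h settle; cmpd in DMSO, 24 h, 37 °C/5% CO2; luciferase reagent 10 min RT; luminescence.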
FLuc modulator: counter-screen for miR-21 project: firefly luciferase inhibitors or activators | Potency, µM (top dose mostly 57.5 µM), for the others: at the top dose activity change, negative = inhibition, actives largely listed as inhibitors | P08659 | purified FLuc, Km substrates, luminescence inhibition | 360,000 compounds, 6.9% hits;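 also: plate controls were vehicle for no effect and reference inhibitor for full effect; nearly all actives have a fitted effect of over 55% in size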
Target sequence (P08659 whole entry, looked up): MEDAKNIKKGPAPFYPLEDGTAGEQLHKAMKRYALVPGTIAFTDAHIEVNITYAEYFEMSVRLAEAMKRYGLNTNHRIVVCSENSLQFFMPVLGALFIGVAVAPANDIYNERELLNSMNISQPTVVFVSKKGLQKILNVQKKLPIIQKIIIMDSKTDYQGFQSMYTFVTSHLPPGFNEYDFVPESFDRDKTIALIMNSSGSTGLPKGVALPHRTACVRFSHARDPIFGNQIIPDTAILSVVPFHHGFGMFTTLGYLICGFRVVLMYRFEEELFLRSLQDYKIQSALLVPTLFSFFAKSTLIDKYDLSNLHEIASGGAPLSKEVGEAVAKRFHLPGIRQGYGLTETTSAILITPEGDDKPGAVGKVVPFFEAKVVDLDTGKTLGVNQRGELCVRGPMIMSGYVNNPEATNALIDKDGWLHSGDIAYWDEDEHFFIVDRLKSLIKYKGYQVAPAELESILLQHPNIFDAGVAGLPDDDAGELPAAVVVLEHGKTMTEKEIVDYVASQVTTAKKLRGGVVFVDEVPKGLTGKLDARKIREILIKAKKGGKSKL
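Purified P. pyralis luciferase (10nM final) with 10uM D-luciferin and 10uM ATP (Km levels) in 50mM Tris acetate pH 7.5, 10mM Mg acetate, 0.01% Tween-20, 0.05% BSA; qHTS 6-point titration, ~60 µM downward; luminescence read.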
NPC1 promoter act: NPC1 promoter activation. Potency, µM (doses to about 9.22 µM), inactives show at the top dose activation, usual class: activators. AID 485313. 320,000 compounds, 2.4% hits. Huh7 NPC1 promoter luciferase reporter, 24 h; also: % of control where 0% means no effect; nearly all actives have a fitted effect of over 60% in size
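Quantitative HTS used a cell-based reporter: Huh7 cells stably bearing the NPC1 promoter upstream of luciferase were treated with compounds for 24 h, and promoter activation was read as luminescence.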
* = called active by the depositor; ? = inconclusive; · = not tested or not shown; [ ] = remark or other dose. Most compounds without a hit are left out; they make up all but 7.5% or so of the library. Calls follow the shape of the dose curve; as a rule, active = well fitted curve in the direction sought with a large enough effect; inconclusive = small, poorly fitted or top-dose-only effect, or another doubt; inactive = no such curve, though single readings can be large; an effect the other way counts as inactive or inconclusive. Potency is read from the fitted curve at half-maximal effect.

SMILES	ELG1 genotoxic	SMN2 splice up	Rab9 promoter act	FLuc modulator	NPC1 promoter act
CC(=O)Nc1cccc(-c2nc(-c3ccccc3)no2)c1	·	·	·	2.4µM*	·
CCc1ccc(S(=O)(=O)Nc2cccc(-c3ccc(N4CCC(C)CC4)nn3)c2)s1	·	·	·	1.3µM*	·
Cc1cc(C(=O)Nc2ccc3[nH]ccc3c2)no1	?	·	2.8µM*	11µM*	2.2µM*
COc1ccccc1OCc1cc(C(=O)N2CC3C[C@@H]4CC2C[C@H](C3)C4)no1	?	·	3.5µM*	17µM*	4.5µM*
O=C(N/N=C/c1ccc2c(c1)OCO2)c1ccc(NS(=O)(=O)c2cccs2)cc1	4%	13%	18%	9.5µM*	9%
NC(=O)Cn1nnc(-c2ccc(NC(=O)c3ccc(F)cc3)cc2)n1	?	14µM*	?	?	?
O=C(COC(=O)c1cccnc1SCC(=O)NCc1ccccc1)NCc1ccccc1	4%	25%	11%	2.7µM*	1%
COC(=O)c1ccc(NC(=O)c2cn(-c3ccccc3)nc2-c2ccncc2)cc1	-3%	-20%	2%	0%	-1%
COC(=O)c1cnn(-c2ccc(Cl)cc2)c1/C=N/NC(N)=S	-11%	·	-20%	-1%	-7%
CCN1CCN(S(=O)(=O)c2ccc(Cl)c(C(=O)N(C)Cc3ccc(Cl)cc3Cl)c2)CC1	-12%	·	-4%	5%	-7%
CCOC(=O)C(NC(C)=O)C(OC(C)=O)c1cccc([N+](=O)[O-])c1 (configuration not stated)	0%	-3%	-7%	6%	0%
O=C(Nc1nc2ccccc2[nH]1)c1ccccc1OC(F)F	?	·	0.5µM*	0.95µM*	0.79µM*
O=[N+]([O-])c1ccc(Nc2ccc(F)cc2)nc1	3%	-6%	-3%	2%	0%
C/C(=N/NS(=O)(=O)c1ccc(C)cc1)c1cccc(NC(=O)c2cccc(Cl)c2)c1	-11%	-13%	-5%	17µM*	-1%
Cn1c2cc(B(O)O)sc2c2cnn(Cc3c(F)cccc3Cl)c(=O)c21	·	·	2%	-1%	-11%
Cc1ccc(-n2ncc3c(NC4CCCCCC4)ncnc32)cc1Cl	·	·	·	2.7µM*	·
CCc1ccc(-c2ccc(C(=O)Oc3ccc(Br)cc3)cc2)nc1	·	5%	·	-1%	·
COc1ccc(Nc2nc(N)c3cc(OC)c(OC)cc3n2)cc1	·	11%	·	15µM*	·
Cc1cc(C)n2nc(C(=O)OCC(=O)N(C)CC(=O)Nc3ccccc3Cl)nc2n1	-3%	·	-4%	5%	0%
CC(C)Cn1c(/C=C/c2ccccc2)nc2ccccc21	4%	·	2.8µM*	4.8µM*	?
C/C(=N\Nc1nc(C)cc(-c2ccccc2)n1)c1cccc(N)c1	-4%	·	0%	3.4µM*	25%
CN(C)c1cccc(-c2csc(N3CCC(C(N)=O)CC3)n2)c1	9%	·	·	·	·
Cc1nnc(NC(=O)c2cccc(F)c2)s1	14%	10%	1%	?	2%
N#CC1=C(N)Oc2cc3c(cc2C1c1ccc(Cl)cc1)OCO3 (configuration not stated)	-2%	25µM*	-1%	-2%	-4%
CCOC(=O)c1sc2nc(NC(=O)C(C)(C)C)sc2c1C	2.6µM*	?	1.3µM*	2.7µM*	0.89µM*
SMILES	ELG1 genotoxic	SMN2 splice up	Rab9 promoter act	FLuc modulator	NPC1 promoter act
S=C(S)NCCN1CCNCC1	·	-1%[9.22 µM]	·	·	·
Cc1cc(C)cc(NC(=O)Nc2ccc3ccccc3n2)c1	1%	·	-1%	4%	1%
CC(C)CN(C(=O)COc1ccc([N+](=O)[O-])cc1)c1c(N)n(CC(C)C)c(=O)[nH]c1=O	1%	·	1%	4%	-2%
CC(=O)Nc1ccccc1OCc1nnc(-c2ccc(Cl)cc2)o1	7%	?	-1%	?	17%
CCN(CC)C(=O)c1sc(NC(=O)c2cccc([N+](=O)[O-])c2)c(C#N)c1C	-9%	-95%	2%	24µM*	1%
COC(=O)c1c(NC(=O)CCCOc2cccc(C)c2)sc2c1C(C(=O)OC)CC2 (configuration not stated)	·	-27%	·	?	·
O=C(Nc1cccnc1)c1ccc(-c2ccc(Cl)cc2)o1	9%	2%	?	6µM*	?
O=S(=O)(c1ccc(Cl)s1)N1CCCc2cccc(O)c21	17%	9%	4µM*	11µM*	?
CCN(CC)c1ccc(N=Cc2cc(Br)ccc2O)cc1	-7%	-17%	-6%	9.5µM*	-1%
CC1CCCN(CCCOc2ccc(Cl)cc2Br)C1 (configuration not stated)	0%	-33%	-5%	?	-4%
CNC(=O)c1cccc(NC(=O)c2ccccc2OCc2ccccc2)c1	-15%	·	0%	1%	-2%
Nc1ccc(C(=O)N/N=C/c2cccc(Oc3ccccc3)c2)cc1	5%	·	9%	12µM*	0%
CCCC[C@@H]1C[C@H]1C(NC(=O)c1cccs1)c1ccc(Cl)cc1 (some centres not stated)	·	-73%	·	·	·
CCOC(Cn1ccc(=O)[nH]c1=O)OCC	2%	·	-2%	1%	0%
O=C(Nc1ncc2c(n1)-c1ccccc1CC2)c1ccccc1	2%	3%	11%	?	23%
CC(C)(C)c1ccc(CN(Cc2ccco2)c2cnc(S(C)(=O)=O)nc2C(=O)Nc2ccc(F)cc2)cc1	·	·	·	0%	·
COc1ccc(C(=O)N/N=C/c2cn[nH]c2-c2ccc(OC)cc2OC)cc1	1%	-7%	2%	?	1%
O=S(=O)(Nc1nc2ccccc2nc1Cl)c1cccc(C(F)(F)F)c1	-13%	·	-6%	?	3%
O=C(O/N=C/c1ccc2c(c1)OCO2)c1ccccc1Cl	2%	3%	5%	0.95µM*	5%
Cc1ccc(/C=N/NC(=O)c2nn(C)cc2Cl)cc1	?	11µM*	3.5µM*	1.5µM*	3.5µM*
O=C(CNC(=O)C12CC3CC(CC(C3)C1)C2)Nc1ncccc1O	1%	·	4%	-2%	4%
Cc1ccc(NC(=O)n2ccc(-c3ccc(-n4ccnc4)cc3)n2)cc1	19%	13µM*	4µM*	?	?
CCCCNC(=O)C(CC)Sc1nc2ccccc2c(=O)n1CCc1ccc(OC)c(OC)c1 (configuration not stated)	·	·	·	-4%	·
Cc1ccc(-c2cn3c(n2)sc2cc(C(=O)NC(C)C45CC6CC(CC(C6)C4)C5)ccc23)cc1 (configuration not stated)	·	·	·	-5%	·
CCN(CC)c1ccc(C(=S)NC2CCCCC2)cc1	?	?	15%	15µM*	11%
CC(C)c1cc(C(=O)NNC(=S)NC2CCCCC2)cs1	?	·	?	?	4µM*
O=C(NC1CCSC1=O)C1CC(=O)N(c2ccc(F)cc2)C1 (configuration not stated)	0%	·	-1%	0%	-3%
